# The whole screen tested about 64,000 compounds, of which about 2,200 (3.4%) were called active. What follows is part of a selection rich in actives, with near analogues and random picks from the rest. Unmarked numbers belong to inactive results.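 How the source made its calls: active means calcium fluorescence response, raw or row-and-column corrected B-score, differing from the plate sample mean either way at a set confidence level, mostly lower; inactive means the rest.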
# Target: Muscarinic acetylcholine receptor M1 (Rattus norvegicus) (UniProt P08482)
# Sequence (P08482 whole entry, looked up): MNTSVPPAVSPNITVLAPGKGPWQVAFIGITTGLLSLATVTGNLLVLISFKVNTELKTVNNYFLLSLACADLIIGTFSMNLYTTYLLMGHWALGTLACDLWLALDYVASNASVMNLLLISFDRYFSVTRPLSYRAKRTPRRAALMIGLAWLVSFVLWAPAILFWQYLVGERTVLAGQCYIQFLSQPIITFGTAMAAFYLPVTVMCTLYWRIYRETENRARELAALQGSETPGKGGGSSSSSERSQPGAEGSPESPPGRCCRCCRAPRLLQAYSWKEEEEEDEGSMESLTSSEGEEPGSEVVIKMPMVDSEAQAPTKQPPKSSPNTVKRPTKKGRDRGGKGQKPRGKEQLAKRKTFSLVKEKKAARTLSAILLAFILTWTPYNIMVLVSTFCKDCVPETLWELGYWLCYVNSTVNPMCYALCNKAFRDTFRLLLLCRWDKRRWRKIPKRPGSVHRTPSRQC
# Test: blocks the rat M1 muscarinic receptor response to acetylcholine (AID 628)
# Conditions: CHO-M1 cells, Fluo-4 calcium, ACh EC80 antagonist mode; at 10 µM; stronger effect = lower value
row,Compound,B-score
1,CCOC(=O)N1CCC(NC(=O)CCc2cn(C)c3ccccc23)CC1,0.483
2,CC(=C1C(=O)c2ccccc2C1=O)N1CCN(c2ccccn2)CC1,0.0748
3,COCCn1c(SCC(=O)Nc2cc(Cl)ccc2OC)nc2c(c1=O)SC(C)C2 (stereo unspecified),-2.72 (active)
4,N#Cc1c(NC(=O)CCCN2C(=O)c3ccccc3C2=O)oc(-c2ccccc2)c1-c1ccccc1,2.29 (active)
5,CCOc1ccccc1N=C1NC(=O)CS1,0.266
6,CC(C)OCCCNC(=O)C1CC(=O)N(C2CCCCCCC2)C1 (stereo unspecified),-0.0238
7,COC(=O)COc1ccc(S(=O)(=O)N2CCOCC2)cc1,0.524
8,Cc1ccc(Cn2c(NC(=O)c3ccco3)nc3ccccc32)cc1,0.141
9,CCCC(=O)Nc1ccccc1N1CCN(C(=O)c2ccccc2)CC1,0.0711
10,CCOC(=O)c1cccc(NC(=O)CN(c2ccc(C)cc2)S(=O)(=O)c2c(C)noc2C)c1,-0.345
11,c1ccc2[nH]c(-c3nc4ccccc4[nH]3)nc2c1,0.625
12,CC(C)N1C(=O)C2C(C(=O)NC3CCCCC3)C3C=CC2(O3)C1C(=O)NC1CCCC1 (stereo unspecified),-0.055
13,CC(C[N+](C)(C)C)OC(N)=O (stereo unspecified),-15 (active)
14,O=C(CCCN1C(=O)CSc2ncccc21)N1CCN(c2cccc(C(F)(F)F)c2)CC1,-3.46 (active)
15,CCOC(=O)CSc1nc2sc3c(c2c(=O)[nH]1)CC(C)(C)OC3,1.04
16,CCN1C(=O)c2cccc3c(N)ccc1c23,-0.102
17,CC(C)(C)NC(=O)C(c1ccco1)N(Cc1ccc2c(c1)OCO2)C(=O)Cn1nnc2ccccc21 (stereo unspecified),-0.446
18,CN(C)CCCNc1c2c(c(C#N)c3nc4ccccc4n13)CCC2,-3.92 (active)
19,Cn1c(CCN2CCCCCC2)nc2cc(NC(=O)Nc3ccccc3)ccc21,-12.1 (active)
20,COc1ccccc1N=C1SC(C)CN1C(=O)C1CCC1 (stereo unspecified),0.0033
21,COc1ccc(C2C(C(=O)Nc3ccccc3OC)=C(C)Nc3nnnn32)c(OC)c1 (stereo unspecified),-0.00786
22,COc1ccccc1Cc1nc(-c2ccc(C)cc2)no1,0.115
23,COC(=O)c1c(NC(=O)CCN2CCOCC2)sc2c1CCCC2,0.415
24,CCN1C(=O)/C(=C2\SC(N3CCCCC3)=NC2=O)c2ccccc21,-3.91 (active)

row,Compound,B-score
1,Cc1ccc2cc3cc(C(=O)N4CCCCCC4)oc3nc2c1,-0.434
2,CCCCN(CC)C(=O)CN(C)S(=O)(=O)c1cccc2nsnc12,-0.0458
3,CCc1ccc(N2CC(C(=O)NC3=NCCS3)CC2=O)cc1 (stereo unspecified),-0.382
4,COc1cc(-c2nn3c(-c4cccc(C)c4)nnc3s2)cc(OC)c1OC,0.799
5,COC(=O)c1cn(-c2ccccc2)nc1-c1cccnc1,-0.00204
6,O=C(CSc1nnnn1-c1ccc2c(c1)CCC2)Nc1ccc2c(c1)OCCO2,-1.02
7,O=S1(=O)CC(NCc2ccccc2)C(Nc2ccc(Cl)cc2)C1 (stereo unspecified),-0.75
8,O=C(CCN1C(=O)c2ccccc2C1=O)Nc1ccncc1,-0.0156
9,O=C(c1ccccc1)N1CCN(C(=O)N2CCCCC2)CC1,-0.168
10,CCN1C(=O)/C(=C\N2CCN(c3cccc(Cl)c3)CC2)SC1=S,0.609
11,Cc1cc(NC(=O)CCC2COc3ccccc3O2)no1 (stereo unspecified),-0.711
12,COC(=O)c1cc(NC2c3ccccc3C(=O)N2c2ccc(Cl)cn2)cc(C(=O)OC)c1 (stereo unspecified),0.743
13,Cc1cccc(C)c1NC(=O)N1CC=C(n2c(=O)[nH]c3ccccc32)CC1,0.257
14,COc1cc(-n2c(C)nc3cc(C(=O)NCc4ccco4)ccc32)cc(OC)c1OC,-0.0298
15,Cc1cc(C)n(-c2nc(SCC(=O)N3CCCC3)c3c4c(sc3n2)CCCC4)n1,-2.83 (active)
16,CN(C)CCOC(=O)C(c1ccccc1)C1(O)CCCC1 (stereo unspecified),-11.9 (active)
17,COc1ccc(-c2nn3c(-c4ccccc4)nnc3s2)cc1OC,-1.59
18,O=C(Nc1ccncc1)c1cc2ccccc2o1,1.08
19,COc1ccc(C(=O)N(CCN2CCOCC2)CC(=O)NC2CCCC2)cc1OC,-1.81
20,CSc1nnc2c(n1)OC(c1cn(C)c3ccccc13)N(C(C)=O)c1ccccc1-2 (stereo unspecified),-0.0695
21,CC(=O)Nc1ccc(NC(=O)CN2CCCC(C)C2)c(Cl)c1 (stereo unspecified),-1.15
22,Nc1ccc(-n2nncc2-c2ccco2)cc1,0.0134
23,CCC(=O)c1ccc(OCC(O)CN2CCN(c3cccc(C(F)(F)F)c3)CC2)cc1 (stereo unspecified),-3.03 (active)
24,O=S(=O)(Nc1ccc2nc(-c3ccco3)[nH]c2c1)c1ccccc1,-0.153

row,Compound,B-score
1,Clc1ccc(Nc2nc(-c3cccs3)cs2)nc1,-1.85
2,CCC(=O)Nc1ccc2c(c1)nc(CCN1CCN(C)CC1)n2C,0.254
3,CCc1nnc(NC(=O)CCC(=O)O)s1,0.852
4,COc1ccc(OCC(=O)OCCN(C)C)cc1,0.389
5,CCOC(=O)N1CCC(NC(=O)c2ccc3nc(N4CCOCC4)sc3c2)CC1,0.0825
6,O=C1CCCN1CCCNc1ncnc2c1[nH]c1ccccc12,-0.26
7,O=C(C(NS(=O)(=O)c1cccc2nsnc12)c1ccccc1)N1CCN(c2ccccn2)CC1 (stereo unspecified),-4.43 (active)
8,Cc1ncc(CC(=O)n2cc(C(=O)c3cc(Cl)ccc3O)cn2)s1,-0.173
9,CN(C)CCCn1c(N)c(C#N)c2nc(C#N)c(C#N)nc21,-0.181
10,Cc1cccn2c(=O)c3cc(C(=O)N4COCC4(C)C)n(C)c3nc12,-0.585
11,COc1ccc(NC(C)=O)cc1NC(=O)CN1CCN(C2c3ccccc3-c3ccccc32)CC1,0.0245
12,COCCN(C(=O)CCC(=O)Nc1ccccn1)C(C(=O)NCCC(C)C)c1ccc(OC)cc1 (stereo unspecified),-2.46 (active)
13,N#CCCN1CCN(S(=O)(=O)c2ccc(S(=O)(=O)N3CCCC3)cc2)CC1,-0.0175
14,CCOC(=O)c1[nH]c2ccc(OC)cc2c1NC(=O)CCN1CCN(Cc2ccccc2)CC1,-4.59 (active)
15,Cc1cccc(C)c1NC(=O)CCCSc1nnc(-c2ccco2)n1-c1ccccc1,0.509
16,Cc1cccc2cc(CN(Cc3ccc4c(c3)OCO4)Cc3nnnn3C3CCCC3)c(=O)[nH]c12,-0.601
17,Cn1c(=O)cc(OCCCC(=O)N2CCN(c3ccccn3)CC2)c2ccccc21,-0.727
18,CCC(C(=O)OCCN(CC)CC)c1ccccc1 (stereo unspecified),-11.7 (active)
19,COc1ccccc1N1CCN(C(=O)c2ccc(S(=O)(=O)N3CCCCC3)cc2)CC1,-1.54
20,O=C(c1cccc(S(=O)(=O)N2CCOCC2)c1)N1CCOCC1,0.238
21,Cc1nc2sc(C(c3ccco3)N3CCC4(CC3)OCCO4)c(O)n2n1 (stereo unspecified),0.231
22,COc1ccccc1OCCOc1ccc(/C=N/n2cnnc2)cc1,-2.39 (active)
23,COc1ccc(-c2noc(CN(C)S(=O)(=O)c3ccc(C)cc3)n2)cc1,-3.11 (active)
24,Brc1ccc(Nc2c3c(nc4ncnn24)CCC3)cc1,0.669

row,Compound,B-score
1,CCOC(=O)c1ccc(N2C(=O)CC(N3CCC(C(=O)OCC)CC3)C2=O)cc1 (stereo unspecified),-0.522
2,Cc1ccc(S(=O)(=O)C(C#N)c2nc3ccccc3nc2N2CCCC2)cc1C (stereo unspecified),0.0971
3,CCOc1ccccc1C1C(C(=O)OC)=CN(C)C=C1C(=O)OC,0.428
4,Cn1c(=O)[nH]c(=O)c2c1nc(N1CCCCCC1)n2CC(=O)c1ccccc1,0.41
5,CCOC(=O)N1CCN(C(=O)C2CCCN(c3ncnc4c3sc3cccc(F)c34)C2)CC1 (stereo unspecified),-6.95 (active)
6,COc1ccc(N2CCN(CCNC(=O)CCN3C(=O)COc4ccccc43)CC2)cc1,1.04
7,COc1cc(OC)c(C(=O)NC2CCCCCC2)cc1OC,-1.64
8,Cc1c(CN2CCC(C)CC2)c(=O)n(-c2ccccc2)n1C,0.549
9,CN(C)CCSc1nc(N)c2c3c(sc2n1)COC(C)(C)C3,0.0678
10,COc1ccc(-c2c(C)nn3c(N4CCC(C(=O)N5CCCCC5)CC4)cc(C)nc23)cc1OC,-0.265
11,O=C(Nc1cccnc1)c1noc2c1CCCCC2,2.01 (active)
12,O=C(CN1C(=O)CSc2ncccc21)N1CCOCC1,-0.0388
13,CCOc1ccc(N(CC(=O)OC)S(=O)(=O)c2c(C)noc2C)cc1,0.515
14,Cc1cccn2c(=O)c3cc(C#N)c(=O)n(CCCN4CCOCC4)c3nc12,-0.356
15,CC(C)Oc1ccc(C2NC(=O)NC2=O)cc1 (stereo unspecified),-0.129
16,CCOc1ccc(-c2nnc(-c3ccco3)o2)cc1,0.158
17,CCC(=O)Nc1sc(C(=O)N2CCCCC2)c(C)c1C#N,-0.552
18,CCOC(=O)CNC(=O)CSc1nnnn1-c1cc(C)ccc1C,0.408
19,Cc1ccccc1OCC(=O)Nc1ccc(N2CCN(C(=O)C(C)C)CC2)c(Cl)c1,-1.61
20,Cc1ccc(S(=O)(=O)Nc2ccccc2CNc2c(C)n(C)n(-c3ccccc3)c2=O)cc1,0.193
21,COc1cccc(-c2cc3nc4c(c(N5CCC6(CC5)OCCO6)n3n2)CCCC4)c1,-0.0679
22,COc1ccccc1Nc1ncc(C(C)=O)c(C)n1,-0.0613
23,CCOC(=O)N1CCN(S(=O)(=O)c2cc(Br)cc3c2N(C(=O)C2CC2)CC3)CC1,-2.88 (active)
24,Cn1c(=O)c2c(nc(OCc3cccnc3)n2Cc2ccccc2)n(C)c1=O,-0.0901
